# Results filed as inconclusive are left out. More than one record can exist for a structure, and the calls need not agree. Active and inactive are the calls of the source. The calls were made as follows: active = hit-call score of the fitted dose curve at least 0.9, where 1 is the maximum; inconclusive = response in the unintended direction; inactive = score below 0.9.
# What was measured:
# [1] = target: human Dopamine Transporter (DAT), SLC6A3 (gene 6531) (UniProt Q01959); experiment: NVS_TR_hDAT: NovaScreen (NVS) Transporter Assay for human Dopamine Transporter (DAT) (AID 2283374);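 also: activity means loss of bound radioligand signal relative to DMSO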
# Procedure, shortened: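 Cell-free radioligand displacement binding at human DAT, 1 h after dosing, with filtration and scintillation counting. Primary screen in duplicate at 25 uM, actives then in concentration series. Loss of bound signal versus DMSO scored.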
# [2] = target: Nuclear receptor subfamily 1 group I member 2 (Homo sapiens) (UniProt O75469); experiment: NVS_NR_hPXR: NovaScreen (NVS) Nuclear Receptor Binding Assay for human Pregnane X Receptor (PXR) (AID 2283365);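 also: a drop in FRET signal versus DMSO baseline means the compound binds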
# Procedure, shortened: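 TR-FRET signal read at 2 h in a cell-free human PXR binding format. DMSO served as negative control and baseline; activity scored as signal loss. Single-concentration duplicate screen (25 uM), then concentration-response follow-up.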
# [3] = target: Peroxisome proliferator-activated receptor gamma (Homo sapiens) (UniProt P37231); experiment: NVS_NR_hPPARg: NovaScreen (NVS) Nuclear Receptor Binding Assay for human Peroxisome Proliferator-activated Receptor gamma (PPARg) (AID 2283370)
# Procedure, shortened: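 FP read-out, 2 h post-dose, cell-free extracted receptor protein. Signal loss vs DMSO negative control = binding activity. Single-conc duplicate HTS at 25 uM; concentration-response follow-up for actives.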
# [4] = tested on: guinea pig Dopamine Transporter (DAT), gene 100714898; experiment: NVS_TR_gDAT: NovaScreen (NVS) Transporter Assay for guinea pig Dopamine Transporter (DAT) (AID 2283369);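 also: active compounds lower bound radioligand signal relative to DMSO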
# Procedure, shortened: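 Cell-free striatal membrane prep (guinea pig), 2 h exposure, filtration + scintillation readout of radioligand binding. Single-point 25 uM duplicate; actives rerun singleton, top conc 50 uM.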
# [5] = target: rat Serotonin Transporter (SERT), Slc6a4 (gene 25553) (UniProt P31652); experiment: NVS_TR_rSERT: NovaScreen (NVS) Transporter Assay for rat Serotonin Transporter (SERT) (AID 2283375)
# Procedure, shortened: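 Radioligand displacement, filter scintillation readout; rat forebrain membrane prep, 1 h post-dose. Single-conc 25 uM duplicate screen, then concentration-response on actives. Loss of signal vs DMSO baseline.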
# [6] = target: rat Androgen Receptor (AR), Ar (gene 24208) (UniProt P15207); experiment: NVS_NR_rAR: NovaScreen (NVS) Nuclear Receptor Binding Assay for rat Androgen Receptor (AR) (AID 2283366)
# Procedure, shortened: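 Cell-free radioligand binding on extracts of prostate from testosterone-pretreated rats, read by filter-based scintillation counting 18 h after dosing. Loss of bound signal fitted positively versus DMSO; primary screen in duplicate at 25 uM, actives followed up in concentration series.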
# [7] = target: Retinoic acid receptor alpha (Homo sapiens) (UniProt P10276); experiment: NVS_NR_hRARa_Agonist: NovaScreen (NVS) Nuclear Receptor Binding Assay for human Retinoic Acid Alpha Receptor Agonism (RAR) (AID 2283361)
# Procedure, shortened: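 Cell-free TR-FRET binding readout with extracted receptor protein, read 2 hours after dosing; gain-of-signal fitted relative to DMSO. Screened in duplicate at 25 uM, actives then run in concentration-response.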
# [8] = target: human Thyroid Receptor Alpha (TRa), THRA (gene 7067) (UniProt P10827); experiment: NVS_NR_hTRa_Antagonist: NovaScreen (NVS) Nuclear Receptor Binding Assay for human Thyroid Receptor Alpha Antagonism (TRa) (AID 2283362);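 also: activity is loss of signal relative to DMSO baseline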
# Procedure, shortened: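 AlphaLISA chemiluminescent immunoassay readout, taken 1 h post-dosing in a cell-free system with extracted protein. Activity was scored as signal loss against DMSO negative control, from duplicate single-concentration (25 uM) testing followed by concentration-response follow-up.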
# [9] = target: Glucocorticoid receptor (Homo sapiens) (UniProt P04150); experiment: NVS_NR_hGR: NovaScreen (NVS) Nuclear Receptor Binding Assay for human Glucocorticoid Receptor (GR) (AID 2283363);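 also: activity is loss of specific radioligand binding signal relative to DMSO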
# Procedure, shortened: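 Cell-free radioligand displacement assay on extracted human GR, read 16 h after dosing by filter-based scintillation counting. Screened in duplicate at 25 uM, then concentration series for actives; loss of signal versus DMSO baseline.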
# Sequence of Peroxisome proliferator-activated receptor gamma (Homo sapiens) (P37231 whole entry, looked up): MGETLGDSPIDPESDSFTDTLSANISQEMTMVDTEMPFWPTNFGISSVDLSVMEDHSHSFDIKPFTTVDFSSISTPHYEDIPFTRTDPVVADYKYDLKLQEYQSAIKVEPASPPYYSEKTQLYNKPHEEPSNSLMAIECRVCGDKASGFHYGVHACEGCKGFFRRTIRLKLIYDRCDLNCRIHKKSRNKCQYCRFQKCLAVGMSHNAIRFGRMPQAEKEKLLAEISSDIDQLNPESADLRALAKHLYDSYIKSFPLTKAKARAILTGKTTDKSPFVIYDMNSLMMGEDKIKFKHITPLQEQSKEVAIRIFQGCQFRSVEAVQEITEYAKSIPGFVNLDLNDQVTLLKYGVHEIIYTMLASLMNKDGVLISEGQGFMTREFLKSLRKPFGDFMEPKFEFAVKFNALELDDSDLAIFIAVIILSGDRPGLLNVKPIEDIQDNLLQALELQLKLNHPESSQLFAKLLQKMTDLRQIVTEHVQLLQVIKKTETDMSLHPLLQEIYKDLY
# Sequence of Nuclear receptor subfamily 1 group I member 2 (Homo sapiens) (O75469 whole entry, looked up): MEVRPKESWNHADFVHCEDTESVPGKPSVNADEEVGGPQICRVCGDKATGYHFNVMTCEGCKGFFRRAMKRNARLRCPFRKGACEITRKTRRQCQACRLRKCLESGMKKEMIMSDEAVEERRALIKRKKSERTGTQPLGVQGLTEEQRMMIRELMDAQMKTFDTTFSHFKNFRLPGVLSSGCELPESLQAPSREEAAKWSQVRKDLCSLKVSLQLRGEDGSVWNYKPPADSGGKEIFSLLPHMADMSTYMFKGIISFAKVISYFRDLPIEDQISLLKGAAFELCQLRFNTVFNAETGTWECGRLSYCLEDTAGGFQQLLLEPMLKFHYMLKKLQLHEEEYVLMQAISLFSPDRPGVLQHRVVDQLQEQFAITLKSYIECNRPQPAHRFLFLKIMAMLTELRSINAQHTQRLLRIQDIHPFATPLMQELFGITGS
# Sequence of rat Androgen Receptor (AR), Ar (gene 24208) (P15207 whole entry, looked up): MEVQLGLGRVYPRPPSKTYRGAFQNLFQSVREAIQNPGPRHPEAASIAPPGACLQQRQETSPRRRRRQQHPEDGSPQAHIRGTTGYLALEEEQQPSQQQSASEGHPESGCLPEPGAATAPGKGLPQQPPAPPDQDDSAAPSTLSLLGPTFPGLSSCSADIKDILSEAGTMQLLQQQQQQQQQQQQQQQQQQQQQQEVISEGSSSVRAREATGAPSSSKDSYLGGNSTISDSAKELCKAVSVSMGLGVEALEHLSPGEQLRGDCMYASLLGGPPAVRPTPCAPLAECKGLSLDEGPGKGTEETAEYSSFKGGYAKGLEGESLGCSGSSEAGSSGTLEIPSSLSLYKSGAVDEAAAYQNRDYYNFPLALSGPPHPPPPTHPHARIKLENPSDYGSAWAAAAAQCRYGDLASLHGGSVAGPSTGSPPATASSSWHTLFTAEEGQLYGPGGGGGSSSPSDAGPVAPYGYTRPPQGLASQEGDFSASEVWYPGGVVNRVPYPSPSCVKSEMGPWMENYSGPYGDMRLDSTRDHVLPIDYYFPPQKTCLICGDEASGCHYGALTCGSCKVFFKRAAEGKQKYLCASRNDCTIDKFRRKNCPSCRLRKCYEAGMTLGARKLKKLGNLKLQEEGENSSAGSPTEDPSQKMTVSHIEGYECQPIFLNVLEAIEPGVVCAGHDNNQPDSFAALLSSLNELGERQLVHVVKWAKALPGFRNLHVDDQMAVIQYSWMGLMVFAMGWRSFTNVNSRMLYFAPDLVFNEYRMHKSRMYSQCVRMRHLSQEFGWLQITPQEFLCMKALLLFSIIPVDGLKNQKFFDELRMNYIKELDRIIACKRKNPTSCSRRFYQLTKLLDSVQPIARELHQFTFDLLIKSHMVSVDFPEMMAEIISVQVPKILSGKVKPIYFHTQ
# Sequence of human Dopamine Transporter (DAT), SLC6A3 (gene 6531) (Q01959 whole entry, looked up): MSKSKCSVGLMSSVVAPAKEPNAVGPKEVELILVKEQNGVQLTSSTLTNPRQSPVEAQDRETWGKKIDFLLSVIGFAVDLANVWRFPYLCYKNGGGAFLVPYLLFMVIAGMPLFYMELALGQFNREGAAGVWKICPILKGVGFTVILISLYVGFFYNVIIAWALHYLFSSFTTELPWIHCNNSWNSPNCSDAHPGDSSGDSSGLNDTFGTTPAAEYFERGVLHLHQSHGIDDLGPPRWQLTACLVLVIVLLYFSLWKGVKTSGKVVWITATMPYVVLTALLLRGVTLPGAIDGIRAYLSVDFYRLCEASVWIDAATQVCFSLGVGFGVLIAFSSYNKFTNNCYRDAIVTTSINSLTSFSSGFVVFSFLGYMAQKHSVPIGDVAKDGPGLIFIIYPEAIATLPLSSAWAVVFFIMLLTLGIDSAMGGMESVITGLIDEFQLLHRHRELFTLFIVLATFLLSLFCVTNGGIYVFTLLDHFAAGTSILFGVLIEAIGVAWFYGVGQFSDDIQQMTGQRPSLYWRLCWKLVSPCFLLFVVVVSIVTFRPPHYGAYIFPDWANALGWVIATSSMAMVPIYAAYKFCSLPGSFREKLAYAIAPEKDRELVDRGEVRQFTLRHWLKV
# Sequence of rat Serotonin Transporter (SERT), Slc6a4 (gene 25553) (P31652 whole entry, looked up): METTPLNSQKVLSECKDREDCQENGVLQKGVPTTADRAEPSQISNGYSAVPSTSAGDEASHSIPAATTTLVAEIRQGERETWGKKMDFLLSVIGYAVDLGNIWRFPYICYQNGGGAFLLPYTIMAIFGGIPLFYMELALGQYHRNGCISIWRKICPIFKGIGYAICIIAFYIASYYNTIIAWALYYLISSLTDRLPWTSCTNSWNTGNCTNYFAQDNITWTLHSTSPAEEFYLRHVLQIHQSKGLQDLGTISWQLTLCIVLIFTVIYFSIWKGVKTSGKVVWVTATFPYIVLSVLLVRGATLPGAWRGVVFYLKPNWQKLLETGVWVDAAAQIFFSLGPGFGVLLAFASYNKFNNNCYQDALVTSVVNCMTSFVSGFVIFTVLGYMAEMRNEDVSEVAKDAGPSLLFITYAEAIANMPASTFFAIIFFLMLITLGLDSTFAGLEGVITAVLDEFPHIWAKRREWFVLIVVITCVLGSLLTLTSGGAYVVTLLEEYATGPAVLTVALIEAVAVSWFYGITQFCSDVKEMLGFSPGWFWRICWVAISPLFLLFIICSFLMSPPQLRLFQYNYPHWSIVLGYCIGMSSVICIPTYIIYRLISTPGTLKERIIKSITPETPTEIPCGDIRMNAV
# Sequence of Glucocorticoid receptor (Homo sapiens) (P04150 whole entry, looked up): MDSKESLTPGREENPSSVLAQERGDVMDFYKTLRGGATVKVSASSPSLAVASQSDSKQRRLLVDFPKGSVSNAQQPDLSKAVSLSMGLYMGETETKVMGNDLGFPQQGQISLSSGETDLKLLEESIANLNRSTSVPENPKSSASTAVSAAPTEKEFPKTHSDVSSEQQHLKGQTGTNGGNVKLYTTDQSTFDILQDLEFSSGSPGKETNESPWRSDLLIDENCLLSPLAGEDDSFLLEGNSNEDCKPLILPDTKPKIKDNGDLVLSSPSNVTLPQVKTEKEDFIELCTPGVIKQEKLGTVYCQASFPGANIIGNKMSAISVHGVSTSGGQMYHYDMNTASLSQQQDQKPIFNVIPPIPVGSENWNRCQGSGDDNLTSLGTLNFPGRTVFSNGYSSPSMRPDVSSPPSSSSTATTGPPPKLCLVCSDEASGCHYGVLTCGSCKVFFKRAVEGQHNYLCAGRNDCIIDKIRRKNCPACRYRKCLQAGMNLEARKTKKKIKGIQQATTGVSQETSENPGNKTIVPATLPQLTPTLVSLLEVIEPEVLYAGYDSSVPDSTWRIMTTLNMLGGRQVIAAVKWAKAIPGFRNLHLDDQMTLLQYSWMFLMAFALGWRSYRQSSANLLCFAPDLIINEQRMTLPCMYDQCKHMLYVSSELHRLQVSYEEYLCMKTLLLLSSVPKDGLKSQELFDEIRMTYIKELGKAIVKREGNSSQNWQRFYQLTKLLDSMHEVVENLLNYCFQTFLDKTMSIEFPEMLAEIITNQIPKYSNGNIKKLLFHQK
# Sequence of Retinoic acid receptor alpha (Homo sapiens) (P10276 whole entry, looked up): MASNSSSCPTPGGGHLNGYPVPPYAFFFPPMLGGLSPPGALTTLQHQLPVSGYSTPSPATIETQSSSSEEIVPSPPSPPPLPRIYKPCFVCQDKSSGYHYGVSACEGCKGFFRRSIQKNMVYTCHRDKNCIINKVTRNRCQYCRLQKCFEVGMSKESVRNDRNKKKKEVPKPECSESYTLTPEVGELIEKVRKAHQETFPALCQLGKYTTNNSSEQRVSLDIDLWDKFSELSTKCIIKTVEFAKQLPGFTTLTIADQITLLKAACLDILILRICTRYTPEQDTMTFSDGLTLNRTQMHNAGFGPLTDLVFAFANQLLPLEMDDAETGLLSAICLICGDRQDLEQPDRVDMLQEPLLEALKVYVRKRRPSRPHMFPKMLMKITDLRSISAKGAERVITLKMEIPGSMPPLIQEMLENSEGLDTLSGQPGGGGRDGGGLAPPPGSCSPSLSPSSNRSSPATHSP
# Sequence of human Thyroid Receptor Alpha (TRa), THRA (gene 7067) (P10827 whole entry, looked up): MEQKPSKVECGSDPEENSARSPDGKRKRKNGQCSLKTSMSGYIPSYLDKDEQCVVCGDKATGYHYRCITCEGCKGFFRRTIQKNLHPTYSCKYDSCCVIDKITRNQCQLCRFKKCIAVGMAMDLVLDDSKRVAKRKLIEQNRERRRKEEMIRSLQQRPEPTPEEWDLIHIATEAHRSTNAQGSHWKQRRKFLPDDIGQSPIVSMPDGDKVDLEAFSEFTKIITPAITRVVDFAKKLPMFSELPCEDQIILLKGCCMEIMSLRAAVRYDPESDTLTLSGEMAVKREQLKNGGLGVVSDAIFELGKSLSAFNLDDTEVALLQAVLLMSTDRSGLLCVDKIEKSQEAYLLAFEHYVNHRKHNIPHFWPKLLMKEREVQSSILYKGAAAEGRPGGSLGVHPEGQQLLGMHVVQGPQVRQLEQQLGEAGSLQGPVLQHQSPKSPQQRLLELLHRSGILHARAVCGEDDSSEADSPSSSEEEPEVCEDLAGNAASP
smiles,measurement,setting,value
Cc1cc(O)c(C(C)(C)C)cc1C(C)(C)C,AC50,[1],23.7 µM (active)
CCOC(OCC)OCC,outcome,[2],inactive
same,outcome,[3],inactive
O=C1C=CC(=O)N1c1ccc(Cc2ccc(N3C(=O)C=CC3=O)cc2)cc1,AC50,[4],11.3 µM (active)
same,outcome,[1],inactive
O=C(c1ccccc1)c1ccc(Cl)cc1,AC50,[1],20.2 µM (active)
CCc1cc(Cc2cc(CC)c(N)c(CC)c2)cc(CC)c1N,outcome,[2],inactive
same,AC50,[3],14.2 µM (active)
same,outcome,[3],inactive
Cc1ccc(S(=O)(=O)C(I)I)cc1,AC50,[4],15.6 µM (active)
CCN(CC)c1ccc(C=O)cc1,AC50,[5],15.8 µM (active)
CCN(CC)c1ccc(C=O)c(O)c1,AC50,[6],25 µM (active)
same,AC50,[4],15 µM (active)
CCCCCCCCCc1ccc(OCCO)cc1,outcome,[2],inactive
same,outcome,[3],inactive
CCN=c1cc2oc3cc(NCC)c(C)cc3c(-c3ccccc3C(=O)OCC)c-2cc1C,AC50,[7],18.1 µM (active)
same,AC50,[8],38.3 µM (active)
same,AC50,[9],9.39 µM (active)
same,AC50,[6],6.57 µM (active)
CCn1c2ccccc2c2ccccc21,outcome,[1],inactive
O=C1c2ccccc2C(=O)c2c(Cl)cccc21,outcome,[6],inactive
CC(C)(C)c1cc(Cc2cc(C(C)(C)C)c(O)c(C(C)(C)C)c2)cc(C(C)(C)C)c1O,outcome,[2],inactive
same,outcome,[3],inactive
CCCCCCCC/C=C\CCCCCCCC(=O)N(C)CC(=O)O,AC50,[9],4.85 µM (active)
same,outcome,[2],inactive
C#CC(O)CCC (configuration not stated),outcome,[6],inactive
COCCOCCC[Si](C)(O[Si](C)(C)C)O[Si](C)(C)C,outcome,[2],inactive
same,outcome,[3],inactive
CCN(CC)c1ccc(N=Nc2ccccc2)cc1,outcome,[4],inactive
same,outcome,[1],inactive
same,AC50,[5],3.36 µM (active)
CCCCCCCCn1sc(Cl)c(Cl)c1=O,outcome,[3],inactive
